The record followed here is ChEMBL document CHEMBL1157539, “Thousands of chemical starting points for antimalarial lead identification” (Nature, 2010).

This test deals with Plasmodium falciparum. Put plainly: GSK_TCMDC: Inhibition of Plasmodium falciparum 3D7 in whole red blood cells, using parasite LDH activity as an index of growth. Test compounds present at 2uM. The class given is functional.
Compound `Cn1nc(-c2ccc(CNC3CCc4ccccc43)cc2)c2cnc(NCCN3CCCC3)nc21` (stereo not drawn) registered an Inhibition of 99%.
For the compound `COc1ccccc1N1CCN(CCCCNC(=O)c2ccc(NC(=O)c3cc(Cl)cc(Cl)c3)cc2)CC1`, the Inhibition was determined as 100%.
`CC(=O)N(C)c1cccc(C(=O)Nc2cccc(-c3cccc(-c4nc5cccc(C)c5[nH]4)c3)c2)c1` returned an Inhibition of 89%.
Then `Cc1ccc(NC(=O)c2ccc(NCCCN3CC(C)CC(C)C3)c([N+](=O)[O-])c2)cc1F` (stereo not drawn), with 100%; and `COc1ccccc1Cc1c(C)nc2nc(N)nc(N)c2c1C.Cl`, with 96%; and `CCNC(=O)N1CCN(c2nc(-c3ccccc3)nc(COC)c2Cc2ccc(C)cc2)CC1`, with 95%.
Then `CC(C)N1CCC(N(Cc2ccc(-c3ccc(C(F)(F)F)cc3)cc2)C(=O)Cn2c(CCc3cccc(F)c3F)nc(=O)c3cccnc32)CC1.O=C(O)C(O)C(O)C(=O)O`, with 100%; and `O=C(Nc1cccc(CN2CCCN(Cc3ncc[nH]3)CC2)c1)c1ccc(Cl)c(Cl)c1.O=C(O)C(F)(F)F`, with 100%; and `COc1ccccc1CNC(=O)c1ccc(N2CCN(c3ccncc3)CC2)cn1.O=C(O)C(F)(F)F`, with 96%.
In the case of `CCC(C)NC(=O)Nc1cccc(-c2cccc(-c3nc4cccc(C)c4[nH]3)c2)c1` (stereo not drawn) it was 100%; in that of `O=C(Nc1cccc(C(F)(F)F)c1)c1ccc(S(=O)(=O)NCC2CCCN(CC3CCCCC3)C2)cc1.O=C(O)C(F)(F)F` (stereo not drawn), 95%; in that of `COc1ccc(Nc2nc(NC3CCN(Cc4ccccc4)CC3)cc(-c3ccncc3)n2)cc1`, 88%.
In turn, `COc1ccc(-c2cccc(NC(=O)c3cccc(C#N)c3)c2)cc1CN1CCC(O)CC1.O=C(O)C(F)(F)F` came in with an Inhibition of 97%.
